Data reported in PubChem BioAssay (EPA / NIEHS).
Calls of active or inactive are those of the source. Rule for the calls: active = hit-call score of the fitted dose curve at least 0.9, where 1 is the maximum; inactive = score below 0.9.

Read-out: CFLAR gene, CFLAR (gene 8837)
Assay: LTEA_HepaRG_CFLAR: Life Technologies and Expression Analysis (LTEA) Assay for CFLAR gene using HepaRG (AID 2283455)
Details: mRNA level, 48 h; actives raise or lower the signal
Outline: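 HepaRG, 48 h exposure, 8-pt conc-response (100 uM top, half-log), 0.5% DMSO vehicle, duplicates. CFLAR expression by qRT-PCR; ACTB/GAPDH/POLR2A normalization; gain or loss fit vs DMSO baseline.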

outcome, inactive:
CC1(C)C(=O)N(Br)C(=O)N1Br
CC(=O)OCCC(C)C
CC(=O)c1ccc2c(c1)[C@H](NC(=O)c1ccc(F)cc1)[C@@H](O)C(C)(C)O2
O=C(CCCCCCCCc1cccnc1)N1CCC(C=C(c2ccccc2)c2ccccc2)CC1
Cn1cnc([N+](=O)[O-])c1Sc1ncnc2nc[nH]c12
C1=CCCC=CCCC=CCC1
O=c1[nH]c2ccc(S(=O)CCN3CCC(Cc4ccc(F)cc4)CC3)cc2o1 (centres undefined)
Cn1c(=O)c2c(ncn2C)n(C)c1=O
O=C1OC(=O)C2C3C=CC(C3)C12 (centres undefined)
CC(C)=CCCC(C)CCO (centres undefined)
Cn1c(=O)cc(Oc2ccc(F)cc2F)c2cnc(NCC(C)(C)O)nc21
CC(C)CC(C)(O)C#CC(C)(O)CC(C)C (centres undefined)
Clc1nc(Cl)c(Cl)c(Cl)c1Cl
COC(=O)c1c(Cl)c(Cl)c(C(=O)OC)c(Cl)c1Cl
CCn1nc(Cc2ccccc2)cc1C1CCN(C[C@H]2C[C@H](N(C)[C@@H](C(=O)O)C(C)C)C[C@@H]2c2cccc(F)c2)CC1
CCC(C)(C)C(=O)O[C@H]1C[C@@H](C)C=C2C=C[C@H](C)[C@H](CC[C@@H]3C[C@@H](O)CC(=O)O3)[C@H]21
CCCC(=O)OCC
CC(C)CCCCCCOC(=O)c1ccc(C(=O)OCCCCCCC(C)C)c(C(=O)OCCCCCCC(C)C)c1
C[C@](N)(Cc1ccc(O)c(O)c1)C(=O)O
COc1ccc(-n2nc(C(F)F)cc2-c2ccc(S(C)=O)cc2)cc1 (centres undefined)
CCOCCO
O=C(NS(=O)(=O)/C=C/c1ccccc1)c1ccc(F)cc1Cl
CCCCCCCCCCCCCCCO
CCOC(=O)COc1ccc2c(c1)CC(NCC(O)c1cccc(Cl)c1)CC2 (centres undefined)
CCCCCCCCO
CC(C)c1cccc(C(C)C)c1N1C(=O)c2ccc(O)cc2C1=O
CNCc1ccc(NC(=O)c2c[nH]c3c2C(=O)CCC3)cc1
CN(C)c1ccc(N=NS(=O)(=O)O)cc1
O=C(O)CCN(C1(C(=O)NO)CCCC1)S(=O)(=O)c1ccc(Oc2ccc(F)cc2)cc1
